Shown are actives, neighbours in structure and some others; about 0.93% of the full set was active somewhere.
HIV TAR-Tat: HIV-1 TAR-Tat binding disruption; AID 1259389; actives 0.6% (n = 100,000); HIV-1 TAR RNA, Tat peptide displacement FRET; stronger effect = higher value; z-score (concentration not given with the values); active = z-score of 3 or more in at least 2 runs
CDC25B CDK2 inh: human CDC25B-CDK2/CyclinA binding inhibition. P30305+P24941. HTRF CDC25B-CDK2/CyclinA binding, anti-His/anti-Flag; stronger effect = higher value. z-score (test concentration not listed). actives 0.72% (n = 94,000). AID 1259370; in the data active = z-score above about 3.2
* hit, by the source's call; x = no result given; ! = a repeat was not active.

SMILES	HIV TAR-Tat	CDC25B CDK2 inh
CC1CCN(C(=O)CSc2nc(-c3ccco3)nc3cc(=O)[nH]n23)CC1	9.2*	x
OC(CN1CCN(C(c2ccccc2)c2ccccc2)CC1)C(F)(F)F (stereo not drawn)	x	0.23
Cc1[nH]nc2c1C(c1ccc(O)cc1)N(C)C2=O (stereo not drawn)	0.12	-1.1
CN1CCN(c2cc(NCCN3CCCC3)c3c4c(onc24)-c2ccccc2C3=O)CC1	-3.5	-2.2
O=C(Nc1ccc(Cl)cc1Cl)c1cc([N+](=O)[O-])cc2c1-c1ccc([N+](=O)[O-])cc1C2=O	x	-1.5
COc1cccc(N2C(=O)N(CC(=O)c3cc(OC)ccc3OC)c3ccccc3S2(=O)=O)c1	1.6	x
CC(C)C[C@@H](C=O)NC(=O)[C@H](CC(C)C)NC(=O)[C@H](CC(C)C)NC(=O)OCc1ccccc1	3.9*!	x
O=C(O)COc1ccc2c(c1)C(=O)c1cc(OCC(=O)O)ccc1-2	7.2*	-0.19
Cc1cc(-c2ccc(S(=O)(=O)N3CCOCC3)s2)on1	0.08	x
Cc1cc(C)c2oc(C(=O)Nc3sc4c(c3C(=O)NCc3ccco3)CCC4)cc(=O)c2c1	-0.05	-1.2
CC1=C(c2ccccc2)S(=O)(=O)N=C1Nc1cc(C)on1	-1.4	-1.6
CCOC(=O)c1[nH]c2sc(C)c(C)c2c1N	-2.7	3
CC(=O)NS(=O)(=O)c1ccc(NC(=O)CCN2C(=O)/C(=C/c3ccccc3)SC2=S)cc1	x	-2.5
COCCNC(=O)C1CCN(c2nnc(-n3cccc3)s2)CC1	0.12	0.05
C=CCN(CC=C)Cc1c(O)ccc2oc(C)c(C(=O)NC3CCCC3)c12	1	-1.6
CN(CC(=O)NC1CCCC1)S(=O)(=O)c1ccc(-c2ccc(=O)[nH]n2)s1	-1	x
Cc1nn(C(C)C(=O)NCCc2c[nH]c3ccccc23)c(=O)c2c1sc1ccccc12 (stereo not drawn)	2.5	-1.7
Cc1ncc(CO)c2c1Oc1nc(-c3ccc(F)cc3)[nH]c(=O)c1C2	0.72	-1.7
Cc1onc(-c2c(Cl)cccc2Cl)c1NC(=O)NNc1ccccn1	x	9.5*
Cc1nc2ccccc2c2c1C(=O)N(CC(C)C)C2=O	-0.86	-0.98
CC(=O)Nc1ccc(S(=O)(=O)Nc2cccc(C(=O)Nc3ccccc3C(=O)O)c2)cc1	x	-2.6
COc1cc(C2CC(=O)N3CN(C4CCCCC4)CSC3=C2C#N)ccc1O (stereo not drawn)	-0.98	3.8*
C=C(C)/C=C1/C=CC(=O)C(C)=C1	4.5*	x
Cn1c(CSc2ccccc2)n[nH]c1=S	x	-0.72
CCC(C)Cn1c(C)c2c(=O)n(-c3nc4ccccc4s3)[nH]c2cc1=O (stereo not drawn)	1.2	-1.5
SMILES	HIV TAR-Tat	CDC25B CDK2 inh
Clc1ccc2c(c1)NC(c1cccs1)=NC(c1cccs1)=N2	2.1	-2.4
O=C(CSc1nc2ccc([N+](=O)[O-])cc2s1)Nc1ccc2nc(SCC(=O)Nc3ccccc3F)sc2c1	x	-3.1
CC1CCC(NC(=O)C2(C)Cn3c(cc4occc43)C(=O)N2C2CCC(C)CC2)CC1 (stereo not drawn)	5.4*	x
COc1ccc(S(=O)(=O)n2nc(C)c(S(=O)(=O)N3CCCC3)c2C)cc1C	0.7	x
Cc1nc2nc(NCc3cccs3)[nH]n2c(=O)c1CCC(=O)Nc1ccc(Br)cc1	-1.1	-0.55
Cc1nn2cc(-c3ccccc3)cc2c2c(C)n(Cc3ccccc3)c(C)c12	0.12	-0.81
Cc1c(C(=O)O)sc2ncnc(Nc3cccc(Cl)c3)c12	21*	x
CC(=O)Oc1cc(OC(C)=O)c2c(c1)O[C@H](c1ccc(OC(C)=O)c(OC(C)=O)c1)[C@@H](OC(C)=O)C2	0.8	x
Cc1cc2nc(COC(=O)CC(C)C)cc(=O)n2o1	-0.55	x
Cc1cc2c(cc3c(SCC(=O)Nc4ccc(C)c(F)c4)nnc(C)n32)o1	2.3	x
C[C@H]1c2cccc(O)c2C(O)=C2C(=O)[C@]3(O)C(O)=C(C(N)=O)C(=O)[C@@H](N(C)C)[C@@H]3[C@@H](O)[C@@H]21	24*	-0.66
CCOc1cc(CNc2ccc3[nH]c(=O)[nH]c3c2)cc(Cl)c1OCC	-2.6	7.7*
O=C(Cn1ncc2c(Cl)cccc21)NCCCN1CCCC1	0.45	0.53
Cc1cc(O)c2c(c1O)C(=O)c1c(O)cc(C)c(O)c1C2=O	0.53	x
Cc1ccc(S(=O)(=O)N(CCS(=O)(=O)N2CCNCC2)CC(C)c2ccccc2)cc1 (stereo not drawn)	1.2	x
CC1CCC(NC(=O)C2(C)Cn3c(ccc3-c3ccco3)C(=O)N2Cc2cccs2)CC1 (stereo not drawn)	0.47	x
CCc1cc2c3c([nH]c2cc1S(=O)(=O)Nc1ccc(Cl)cc1F)CCCC3=O	4.3*	x
CCOC(=O)C1CCN(CC2=NS(=O)(=O)c3ccccc3N2)CC1	2.6	-2.1
Cc1cc(O)c2c(c1)Cc1cccc(O)c1C2=O	7.7*	x
O=c1c(NCCc2ccc(Cl)cc2)c(-c2ccc(Cl)cc2)c1=O	-1.6	x
O=C1C2=C3C=CC(S(=O)(=O)O)=CC3CC=C2S/C1=C1\Sc2ccc3cc(S(=O)(=O)O)ccc3c2C1=O (stereo not drawn)	x	-0.95
Cn1c(SCc2ccc(F)cc2)nc(=O)c2c1NC(=O)CC2c1cccc(O)c1 (stereo not drawn)	-0.43	-1.2
O=C(O)c1cc(N2C(=O)c3c(Cl)c(Cl)c(Cl)c(Cl)c3C2=O)ccc1Cl	x	8.6*
COc1cc(-c2cc(C(=O)O)c3c(-c4ccc(Br)cc4)[nH]nc3n2)ccc1O	4.6	x
Oc1c(CN2CCOCC2)ccc2cccnc12	0.41	1.3
SMILES	HIV TAR-Tat	CDC25B CDK2 inh
CCNc1cc(N2CCN(C(=O)c3ccco3)CC2)c2noc3c2c1C(=O)c1ccccc1-3	2.6	-1.6
CC(=O)Oc1ccc(OC(C)=O)c2c1C(=O)c1ccccc1C2=O	x	17*
CC(C)N(C(=S)Nc1ccc2nc3c4ccccc4c4ccccc4c3nc2c1)C(C)C	x	10*
CCc1ccc(N2C(=O)N(c3ccc(C)cc3)C3CS(=O)(=O)CC32)cc1 (stereo not drawn)	0.9	-1.7
O=C(Nc1cccc(C(=O)Nc2ccc(S(=O)(=O)O)c3cc(S(=O)(=O)O)cc(S(=O)(=O)O)c23)c1)Nc1cccc(C(=O)Nc2ccc(S(=O)(=O)O)c3cc(S(=O)(=O)O)cc(S(=O)(=O)O)c23)c1	x	4.6*
Cn1c(=O)c2ccccc2n2c(CCC(=O)N3CCN(c4ccccn4)CC3)nnc12	1.2	-1.4
O=C(CCc1nc2sc3c(c2c(=O)[nH]1)CCCCC3)NC1CCCCC1	-0.45	x
CC(=O)N1N=C(CSc2nc(C)cc(C)n2)OC1/C(C)=C/c1ccccc1 (stereo not drawn)	4.2*	x
CCN1CCN(c2c(S(=O)(=O)c3ccc(Cl)cc3)cnc3cc4c(cc23)OCCO4)CC1	2.1	-1.1
COCCN1CCn2c(nc3cc(NC(=O)NC4CCCCC4)ccc32)C1	-0.33	7*
Cc1ccc(NS(=O)(=O)c2cc3c(cc2C)N(C)CCO3)c(C)c1	2	x
CCc1noc2nc(C)nc(N3CCCC(C(=O)NC4CC4)C3)c12 (stereo not drawn)	3.7	x
CCCNC(=O)c1cc([N+](=O)[O-])cc2c1-c1ccc([N+](=O)[O-])cc1C2=O	x	16*
CCc1ccc(S(=O)(=O)Nc2cc(Br)c(O)c3ccccc23)cc1	x	18*
CCC(=O)OCc1cc(=O)n2nc(-c3cccs3)sc2n1	19*	x
O=C(OC[C@H]1O[C@H](OC(=O)c2cc(O)c(O)c(OC(=O)c3cc(O)c(O)c(O)c3)c2)[C@H](OC(=O)c2cc(O)c(O)c(OC(=O)c3cc(O)c(O)c(O)c3)c2)[C@@H](OC(=O)c2cc(O)c(O)c(OC(=O)c3cc(O)c(O)c(O)c3)c2)[C@@H]1OC(=O)c1cc(O)c(O)c(OC(=O)c2cc(O)c(O)c(O)c2)c1)c1cc(O)c(O)c(OC(=O)c2cc(O)c(O)c(O)c2)c1	26*	x
Cc1cccc(-c2nc3c(C#N)c[nH]n3c2NC2CCC(C)CC2)c1 (stereo not drawn)	-1.1	-0.17
ON=C(c1nc2ccccc2[nH]1)c1nc2ccccc2[nH]1	x	2.4
Cc1nc(-c2ccc(C)c(S(=O)(=O)NCCCc3ccccc3)c2)cs1	3.2	x

From PubChem
